# Source: PubChem
# TEAD-YAP block – TEAD-YAP interaction inhibition; HEK-TIYL cells, TEAD-Gal4/YAP UAS-luciferase luminescence; inhibition, % at 9.12 µM; 1.4% of 640,000 active; in the data active means inhibition above about 32%;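 further: 0% = median of test compound wells and 100% = reference inhibitor wells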
# FBW7 act – human FBW7 E3 ligase activation, primary screen; AlphaScreen FBW7–phospho-cyclin E peptide binding, activator screen; Q969H0; normalized activity (activation), % at 26.1 µM; 0.13% of 650,000 active; in the data active means normalized activity above about 1.9%;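 further: purified mutant Fbw7 with reduced substrate affinity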
# Target sequence (Q969H0 whole entry, looked up): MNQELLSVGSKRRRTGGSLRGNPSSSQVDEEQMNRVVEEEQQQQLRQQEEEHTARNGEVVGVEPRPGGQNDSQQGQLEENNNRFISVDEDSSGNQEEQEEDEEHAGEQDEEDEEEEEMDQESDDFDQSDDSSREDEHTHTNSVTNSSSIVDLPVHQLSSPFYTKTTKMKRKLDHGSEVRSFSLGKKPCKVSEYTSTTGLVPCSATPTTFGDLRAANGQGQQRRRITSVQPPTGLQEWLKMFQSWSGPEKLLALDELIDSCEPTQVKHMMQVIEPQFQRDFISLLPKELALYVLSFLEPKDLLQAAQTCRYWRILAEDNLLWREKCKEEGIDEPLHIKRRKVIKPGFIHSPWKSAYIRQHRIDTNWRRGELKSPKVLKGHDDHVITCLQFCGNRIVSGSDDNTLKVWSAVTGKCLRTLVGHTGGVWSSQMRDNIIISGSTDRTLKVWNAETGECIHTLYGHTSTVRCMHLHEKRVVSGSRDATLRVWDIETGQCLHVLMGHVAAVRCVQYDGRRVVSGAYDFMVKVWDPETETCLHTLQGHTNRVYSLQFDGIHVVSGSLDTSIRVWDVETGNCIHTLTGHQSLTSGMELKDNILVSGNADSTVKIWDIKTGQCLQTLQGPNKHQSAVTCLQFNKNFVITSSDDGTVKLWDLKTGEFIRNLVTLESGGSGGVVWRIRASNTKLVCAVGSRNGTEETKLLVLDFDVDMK
# GPR151 activ – human GPR151 activation; Q8TDV0; PathHunter beta-arrestin GPR151 cells, luminescence; activation, % at 11.2 µM; 1% of 650,000 active; AID 1508602; in the data active means activation above about 4.9%;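 further: 0% = median of compound wells and 100% = cells with positive control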
# MITF inh – blocks human microphthalmia-associated transcription factor; O75030; AlphaScreen MITF homodimerization, bead proximity signal; inhibition, % at 2.6 µM; 0.91% of 650,000 active; AID 1259374; in the data active means inhibition above about 50%;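 further: 0% = vehicle wells with protein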
# GPR151 confirm – human GPR151 activation, confirmation screen; 6,700 tested, under 10 active; GPR151 PathHunter beta-arrestin cells, luminescence, 90 min; % of EA-reagent control over plate median; AID 1508609; activation, % at 11.2 µM; shares compounds with GPR151 activ;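 active means mean percent activation across replicates above the confirmation screen cutoff of 4.91%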
# GPR119 counter – counter-screen for GPR151 activators: effect on human GPR119. AID 1508611. shares compounds with GPR151 activ. GPR119 PathHunter beta-arrestin cells, luminescence, 90 min; 0 = compound-well median, 100 = enzyme-acceptor control. activation, % at 11.2 µM. 0.3% of 6,700 active;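 active means mean percent activation in the counterscreen above 29.09%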;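 further: counterscreen on off-target GPR119 to flag nonselective hits from the GPR151 activator screen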
# * hit, by the source's call; nt = not tested or not shown. Shown are actives, neighbours in structure and some others; about 3.4% of the full set was active somewhere.
SMILES,TEAD-YAP block,FBW7 act,GPR151 activ,MITF inh,GPR151 confirm,GPR119 counter
CCNC(=O)c1nn(CC2CC2)c2c1CN(Cc1c(C)[nH]c3ccccc13)CC2,2.5,-0.1,0.2,-10.9,nt,nt
Cc1cc(NC(=O)c2ccc(C)s2)n(-c2nc3ccccc3[nH]2)n1,0.1,0.2,5.3*,3.2,0.1,1.6
Cc1cccc(OCCCN2CCOCC2)c1C,9.4,0.0,5.1*,-7.2,-1.2,-7.7
O=C(CN1CCN(C(=O)c2ccco2)CC1)NN(Cc1ccccc1)c1ccccc1,2.8,0.0,5.4*,34.5,0.1,-5.5
O=C(c1ccc(-n2nnc3ccccc3c2=O)cc1)N1CCc2ccccc2C1,2.0,0.0,6.0*,0.1,-0.8,-8.4
COc1cc(S(=O)(=O)N2CC(C)OC(C)C2)ccc1Cl (centres undefined),-12.3,0.1,8.0*,-14.2,-0.7,-16.1
CC(=O)NNc1cccc(Cl)c1,3.9,0.0,6.1*,-10.2,-0.5,-3.0
COc1cccc(CC2(CO)CCN(C(=O)CN3CCCC(c4ccccc4)C3)CC2)c1 (centres undefined),-0.2,-0.1,5.2*,7.3,0.1,4.6
O=[N+]([O-])c1cccc(C2(O)CN(c3ccccc3)C3=[N+]2CCCC3)c1 (centres undefined),8.9,0.1,-1.0,3.1,nt,nt
Cc1ccc(NC(=O)c2cccc(S(=O)(=O)Nc3cccc(C(=O)O)c3)c2)cc1,8.0,0.0,6.4*,-10.8,-0.9,-0.9
CCCN1CCc2c(C(=O)OC)c(OCCc3ccccn3)cc(=O)n2CC1,-12.4,0.2,-0.3,-7.9,nt,nt
Cc1ccc(CN2CCN(Cc3ccc4c(c3)OCCO4)CC2CCO)o1 (centres undefined),3.2,0.0,5.9*,7.6,0.6,12.0
CCn1nc(CCC(=O)O)c2ccccc2c1=O,1.6,0.0,-0.7,-9.4,nt,nt
COc1ccccc1C(=O)Nc1ccccc1-c1nnn(CC(=O)NCc2ccco2)n1,9.7,0.0,5.3*,3.2,-0.1,-6.2
COc1ccc(-c2cncc(-c3cc(Nc4ncccn4)nc(C)n3)c2)cc1,-1.1,-0.2,6.9*,2.7,-0.5,0.4
COc1ccc(-c2nc3ccccc3s2)cc1NC(C)=O,-42.3,0.0,4.9*,6.9,-0.3,-5.7
CC(C)CN1C(=O)NC(Cc2cccc(F)c2)(C2CCN(C(=O)C3CC3)CC2)C1=O (centres undefined),0.8,0.0,-0.1,11.8,nt,nt
CCOC(=O)Nc1nnc(Cc2ccc(Cl)c(Cl)c2)s1,-0.3,0.0,5.8*,14.7,0.8,-3.6
N#C/C(=C\c1ccc(OCC(=O)O)cc1)C(N)=S,-6.3,0.5,6.4*,4.4,-0.3,-5.0
CC(=O)c1ccc(NC(=O)C(=O)NC2CCCc3ccccc32)cc1 (centres undefined),-2.3,-0.2,6.7*,5.0,0.2,-3.6
FC1(F)C(F)(F)C(F)(F)C2(F)C(F)(F)C(F)(F)C(F)(F)C(F)(F)C2(F)C1(F)F (centres undefined),3.2,-0.1,5.1*,1.1,-0.1,-5.7
O=[N+]([O-])c1ccc(Oc2ccc(S(=O)(=O)Nc3ccc(F)cc3)cc2)cc1,35.5*,0.1,7.5*,3.7,0.9,-4.6
Cc1cc(C(=O)CSc2nc3ccccc3[nH]2)c(C)n1C1CC1,-71.1,0.1,-0.7,6.7,nt,nt
O=C(Cc1noc2ccccc12)Nc1cc(F)ccc1F,-30.0,0.1,-1.7,2.2,nt,nt
COc1ccccc1C(=O)CSc1nnc(-c2ccccc2)o1,-11.7,0.2,0.2,1.6,nt,nt
SMILES,TEAD-YAP block,FBW7 act,GPR151 activ,MITF inh,GPR151 confirm,GPR119 counter
Cc1cccnc1NS(=O)(=O)c1ccc(CN2C(=O)c3cccnc3C2=O)cc1,-2.5,-0.1,6.0*,9.6,-0.2,2.0
COc1ccccc1C(=O)NN1C(=O)CCC1=O,-6.2,0.1,-0.3,-7.5,nt,nt
COc1cc(Nc2ncc(C)c(NCc3cccnc3)n2)cc(OC)c1OC,-12.5,0.2,1.9,20.4,nt,nt
Cc1cc(N2C(=O)CSC2c2cc3c(cc2[N+](=O)[O-])OCO3)ccc1Br (centres undefined),7.8,0.5,-0.3,12.5,nt,nt
COC(=O)C1=C(NC(=O)/C=C/c2ccccc2)CCS1,-43.5,-0.2,-5.9,3.6,nt,nt
COC(=O)c1ccc(Cn2c[n+](N)cn2)cc1,5.0,0.1,-1.4,-11.8,nt,nt
Cn1c(CCNC(=O)CCc2nnc(Cc3c[nH]c4ccccc34)o2)nc2ccccc21,1.7,0.1,0.1,8.6,nt,nt
CC(=O)Nc1cc(-c2cccc(Br)c2)nn1-c1ccccc1,6.2,-0.1,5.3*,6.3,-0.9,-4.4
O=C(N/N=C/C=C\c1ccco1)c1ccncc1,3.0,0.0,0.8,18.0,nt,nt
O=C1c2cccc3cccc(c23)N1Cc1c(O)ccc2ccccc12,5.8,0.4,5.5*,4.1,0.2,-6.4
CC(C)Cc1nnc2sc(NC(=O)C(C)C)nn12,0.2,-0.3,-0.7,3.3,nt,nt
O=C1CC(=O)Nc2cc(S(=O)(=O)N3CCn4c3nc3ccccc34)ccc2N1,-5.7,0.2,5.9*,7.9,0.1,9.6
Cc1ccc(CN2CCC(N(C)C(C)c3nccs3)CCC2=O)cc1 (centres undefined),-4.0,-0.5,5.2*,-0.7,0.6,14.3
N#CC1=C(N)Oc2n[nH]c(-c3ccc(F)cc3)c2C1c1ccc(OCc2c(F)cccc2Cl)cc1 (centres undefined),-1.5,-0.3,-1.0,-11.9,nt,nt
CCCCOC(=O)c1ccc(N2C(=O)CC(NCc3ccc4c(c3)OCO4)C2=O)cc1 (centres undefined),6.6,0.7,-0.9,10.6,nt,nt
Cc1ccc(OC(=O)c2ccc(N3C(=O)c4ccc([N+](=O)[O-])cc4C3=O)cc2)cc1C,2.6,-0.2,1.2,3.3,nt,nt
O=C1NC2(CCc3ccccc3C2)C(=O)N1CN1CCN(Cc2ccc3c(c2)OCO3)CC1 (centres undefined),8.6,-0.1,8.3*,5.2,-0.4,-1.0
CC(CO)NCc1cc2cc3c(cc2nc1N1CCOCC1)CCC3 (centres undefined),-12.2,0.1,-1.8,-20.0,nt,nt
O=C(N/C(=C\c1cccc([N+](=O)[O-])c1)C(=O)N1CCOCC1)c1ccco1,4.4,-0.1,6.9*,6.0,0.8,4.3
CC(=O)c1[nH]c(C)c(C(=O)Nc2cc(Cl)ccc2C)c1C,-1.1,0.0,0.1,16.6,nt,nt
CC1=C(c2ccc(C)cc2)S(=O)(=O)N=C1Nc1ccc(Br)cc1F,-6.1,0.2,8.7*,1.1,1.6,7.7
CN(C)C(=O)c1cc(CNCc2cccc(Cl)c2)cc(NC(=O)c2ccccn2)c1,-4.4,-0.2,0.8,-13.6,nt,nt
Cc1ccc(-n2c3c(cc(C(=O)NCC4CCCO4)c2=O)C(=O)CC(C)(C)C3)cc1 (centres undefined),7.5,-0.2,10.6*,-3.0,0.5,-2.8
OCCCNc1ncc(-c2ccc(Cl)cc2)cn1,-4.5,0.1,5.8*,0.1,-0.6,-1.3
